Assay outcomes deposited in PubChem BioAssay by National Center for Advancing Translational Sciences (NCATS).
In the library only some 3.7% were active in any assay of this set; here they are far more common.
Sm TGR inh = S. mansoni TGR enzyme inhibition; Q962Y6; purified TGR, DTNB reduction, TNB absorbance 405 nm; Potency, µM (highest dose often 114 µM), hits mostly inhibitors; 360,000 tested, 3% active; AID 485364; note: nearly all actives have a fitted effect of over 60% in size
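Kinetic colorimetric format: TGR-catalysed, NADPH-driven DTNB reduction monitored via TNB absorbance. Enzyme dispensed at 20 nM; compound exposure 15 min at room temperature before reaction start.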
FMDV inh = foot and mouth disease virus antiviral activity; FMDV antiviral cell-based qHTS; Potency, µM (doses to about 57.9 µM), usual class: inhibitors; 410,000 tested, 1.2% active; calls by dose curve; tested in HEK293T cells; note: read-out not given here; nearly all actives have a fitted effect of over 45% in size
TbPYK inhibitor = inhibitors of Trypanosoma brucei pyruvate kinase; Q57TT1; TbPYK enzyme, Kinase-Glo Plus ATP luminescence, 45 min; Potency, µM (titrated, usually from 76.8 µM), most hits filed as inhibitors; 410,000 tested, 0.12% active; note: nearly all actives have a fitted effect of over 50% in size
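ADP (130 uM final) triggers the TbPYK reaction after compound addition; incubation is 45 min at room temperature. Kinase-Glo Plus is then added and luminescence imaged. Normalized data are fitted to concentration-effect curves.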
RE007 growth inh = less growth of the S. pombe RE007 Vpr strain; Potency, µM (top dose mostly 92.2 µM), hits mostly inhibitors; AID 651644; S. pombe RE007 Vpr strain, BacTiter-Glo ATP luminescence, 24 h; 360,000 tested, 0.21% active; active = well fitted falling curve with a large enough effect; inconclusive = small, poorly fitted or top-dose-only effect; inactive = no such curve, though single readings can be large or run the other way; note: nearly all actives have a fitted effect of over 50% in size
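Fission yeast strain RE007, carrying one chromosomally integrated HIV-1 vpr copy, was seeded at OD 0.01 in PMG+AL medium with 23 nL pinned compound. After 24 h at 30 °C and 99% humidity, viability was read by BacTiter-Glo luminescence.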
Each line names hits and unclear results; the compound was inactive in the other large screens. Unless noted, calls come from the whole dose curve; as a rule, active = well fitted curve in the direction sought with a large enough effect; inconclusive = small, poorly fitted or top-dose-only effect, or another doubt; inactive = no such curve, though single readings can be large; an effect the other way counts as inactive or inconclusive.

COc1cccc(C(=O)NCc2cn3ccccc3n2)c1	none (no result: RE007 growth inh)
CC12C=CC(=O)C=C1CCC1C2C(O)CC2(C)C1CCC2(O)C(=O)COC(=O)CCC(=O)O (configuration not stated)	none (no result: Sm TGR inh, FMDV inh, RE007 growth inh)
CN(CCOc1ccc(Cl)cc1)C(=O)c1cc(-c2ccco2)nc2ccccc12	Sm TGR inh 11.2µM, FMDV inh 35.5µM
CCOC(=O)C1=C(O)/C(=C\c2ccc(O)c(OCC)c2)N=C1C	Sm TGR inh 39.8µM
Cc1ccc(CN2CCNC(=O)C2CC(=O)N(C)Cc2cnccn2)cc1 (configuration not stated)	Sm TGR inh inconclusive
Cc1ccc(Cl)cc1-n1c(CCC(=O)O)ccc1-c1cccs1	Sm TGR inh 40µM (no result: RE007 growth inh)
Oc1ccc(C23CC4CC(CC(C4)C2)C3)cc1O	Sm TGR inh 1.78µM, TbPYK inhibitor inconclusive, RE007 growth inh inconclusive
O=c1oc2ccccc2cc1-c1csc(Nc2nc3ccc(F)cc3s2)n1	none (no result: FMDV inh, TbPYK inhibitor, RE007 growth inh)
O=C(NOC[C@H](O)CO)c1ccc(F)c(F)c1Nc1ccc(I)cc1F	none (no result: Sm TGR inh, FMDV inh, RE007 growth inh)
CC(C)CCNc1nc(-c2ccco2)c2c(c1C#N)CCCC2	Sm TGR inh 40µM, FMDV inh inconclusive
Cc1ccc(C(=O)NC(N2CCCC2)C(Cl)(Cl)Cl)cc1 (configuration not stated)	Sm TGR inh 35µM
CCCCNC(=O)c1[nH]c2ccccc2c1Sc1ccc(C)cc1	none (no result: RE007 growth inh)
CC(=O)Nc1ccc(N=Cc2c(O)n(Cc3ccco3)c(=O)[nH]c2=O)cc1	Sm TGR inh 25µM
CCOc1ccc(CN2C(=O)c3ccccc3Sc3ccc(C(=O)O)cc32)cc1	none (no result: RE007 growth inh)
O=C(COc1ccccc1F)NC1CC(=O)N(c2ccc3c(c2)OCCO3)C1 (configuration not stated)	none (no result: RE007 growth inh)
O=C1NCCN(Cc2ccc(Cl)c(F)c2)C1CC(=O)N1CCc2ccccc2C1 (configuration not stated)	Sm TGR inh 20µM
CCc1ccc(NCc2cc3ccc(OC)cc3n(CC(=O)Nc3ccc(C(C)C)cc3)c2=O)cc1	none (no result: RE007 growth inh)
